Columns and labels:
Assay in all cases: DAPPL (digital affinity profiling via proximity ligation, sequencing); 10 mM Tris-HCl pH 7.5, 50 mM NaCl, 1 mM DTT, 4% glycerol, room temperature, 30 min; GST-TFs on glutathione beads, 16-mer random dsDNA library, 0.1% formaldehyde crosslink after washing; high values mean tight binding
Details in all cases: protein: recombinant; tags: N-terminal GST; dsDNA, one strand shown
[1] = molecular target: T1, FLI1 (Homo sapiens, UniProt Q01543 1-452)
T1 sequence: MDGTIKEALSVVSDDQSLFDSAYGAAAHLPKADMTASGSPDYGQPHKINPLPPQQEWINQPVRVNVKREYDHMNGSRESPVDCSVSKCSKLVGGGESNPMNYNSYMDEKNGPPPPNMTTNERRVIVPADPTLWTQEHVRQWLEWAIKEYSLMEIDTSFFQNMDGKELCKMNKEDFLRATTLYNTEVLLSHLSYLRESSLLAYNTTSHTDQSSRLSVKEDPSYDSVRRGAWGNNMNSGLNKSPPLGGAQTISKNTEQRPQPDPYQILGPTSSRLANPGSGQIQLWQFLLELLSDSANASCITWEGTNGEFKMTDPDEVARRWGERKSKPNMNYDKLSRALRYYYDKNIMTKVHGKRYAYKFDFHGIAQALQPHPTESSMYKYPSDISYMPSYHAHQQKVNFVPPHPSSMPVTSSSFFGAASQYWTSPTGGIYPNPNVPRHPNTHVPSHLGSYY
Summary of the method: (§1)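 Pools of DNA-barcoded human transcription factors, expressed in yeast as GST fusions on glutathione beads and combined with a tag-only sample, were incubated with 200 nmole of a 16-mer random double-stranded DNA library. Incubation took 30 min at room temperature in Tris/NaCl/DTT/glycerol buffer and was followed by washing, 0.1% formaldehyde crosslinking, proximity ligation (BsaI/T4 ligase, 1 h, 37 °C), PCR amplification and sequencing on an Illumina NextSeq500. Binding signal is the ratio of a hexamer's read frequency for a factor to its frequency for the tag-only sample.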

[2] = molecular target: T2, ELK1 (Homo sapiens, UniProt P19419 1-428)
T2 sequence: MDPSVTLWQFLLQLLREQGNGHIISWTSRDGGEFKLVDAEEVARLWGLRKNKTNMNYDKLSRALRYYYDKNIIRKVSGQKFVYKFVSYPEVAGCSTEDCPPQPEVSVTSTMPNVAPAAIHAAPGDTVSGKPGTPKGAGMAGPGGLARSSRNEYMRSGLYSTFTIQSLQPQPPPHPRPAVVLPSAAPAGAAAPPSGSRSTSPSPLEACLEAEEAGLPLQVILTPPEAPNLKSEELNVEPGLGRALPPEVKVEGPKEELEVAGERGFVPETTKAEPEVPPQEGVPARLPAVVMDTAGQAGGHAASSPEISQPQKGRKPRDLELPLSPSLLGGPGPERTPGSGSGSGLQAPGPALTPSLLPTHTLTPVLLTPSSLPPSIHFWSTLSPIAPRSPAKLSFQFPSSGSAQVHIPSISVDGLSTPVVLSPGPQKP
Summary of the method: as §1

[3] = molecular target: T3, GABPA (Homo sapiens, UniProt Q06546 1-454)
T3 sequence: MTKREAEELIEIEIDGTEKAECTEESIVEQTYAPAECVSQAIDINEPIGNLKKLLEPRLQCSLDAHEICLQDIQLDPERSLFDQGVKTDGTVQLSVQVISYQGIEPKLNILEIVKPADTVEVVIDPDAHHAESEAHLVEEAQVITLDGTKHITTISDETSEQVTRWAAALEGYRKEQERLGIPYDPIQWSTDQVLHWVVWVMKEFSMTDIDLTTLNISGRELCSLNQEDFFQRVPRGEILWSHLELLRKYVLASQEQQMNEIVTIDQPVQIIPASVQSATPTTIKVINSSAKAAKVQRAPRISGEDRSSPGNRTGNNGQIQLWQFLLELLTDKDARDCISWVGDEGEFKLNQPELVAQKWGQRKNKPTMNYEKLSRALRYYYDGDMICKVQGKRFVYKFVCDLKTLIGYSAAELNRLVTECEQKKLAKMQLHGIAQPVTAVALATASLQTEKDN
Summary of the method: as §1

[4] = molecular target: T4, ERG (Homo sapiens, UniProt P11308 1-479)
T4 sequence: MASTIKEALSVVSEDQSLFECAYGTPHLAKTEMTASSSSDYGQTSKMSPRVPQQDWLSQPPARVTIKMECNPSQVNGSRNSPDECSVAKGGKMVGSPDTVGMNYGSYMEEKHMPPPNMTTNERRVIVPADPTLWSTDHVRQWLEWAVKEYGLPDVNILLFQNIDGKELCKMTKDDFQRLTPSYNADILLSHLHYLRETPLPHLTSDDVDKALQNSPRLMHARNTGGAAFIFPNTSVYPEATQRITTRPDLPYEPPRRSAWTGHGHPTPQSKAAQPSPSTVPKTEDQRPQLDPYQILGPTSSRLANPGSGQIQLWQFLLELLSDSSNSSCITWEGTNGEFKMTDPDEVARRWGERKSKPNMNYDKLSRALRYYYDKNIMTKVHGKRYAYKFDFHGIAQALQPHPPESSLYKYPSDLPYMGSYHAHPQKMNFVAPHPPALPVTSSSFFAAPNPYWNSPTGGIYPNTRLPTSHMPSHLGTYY
Summary of the method: as §1

[5] = molecular target: ELF1 (Homo sapiens, UniProt P32519 1-619)
Summary of the method: as §1

[6] = molecular target: T5, EHF (Homo sapiens, UniProt Q9NZC4 1-300)
T5 sequence: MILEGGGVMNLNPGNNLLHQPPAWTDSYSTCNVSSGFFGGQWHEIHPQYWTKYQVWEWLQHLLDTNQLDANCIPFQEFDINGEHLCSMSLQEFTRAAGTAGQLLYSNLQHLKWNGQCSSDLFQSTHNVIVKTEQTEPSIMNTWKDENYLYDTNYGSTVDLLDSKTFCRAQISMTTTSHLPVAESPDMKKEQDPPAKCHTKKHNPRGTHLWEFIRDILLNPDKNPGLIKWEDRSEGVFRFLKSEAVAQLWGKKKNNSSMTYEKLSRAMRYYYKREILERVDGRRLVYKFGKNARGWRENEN
Summary of the method: as §1

[7] = molecular target: SPI1 (Homo sapiens, UniProt P17947 1-270)
Summary of the method: as §1

[8] = molecular target: SPIB (Homo sapiens, UniProt Q01892 1-262)
Summary of the method: as §1

[9] = molecular target: T6, ELK3 (Homo sapiens, UniProt P41970 1-407)
T6 sequence: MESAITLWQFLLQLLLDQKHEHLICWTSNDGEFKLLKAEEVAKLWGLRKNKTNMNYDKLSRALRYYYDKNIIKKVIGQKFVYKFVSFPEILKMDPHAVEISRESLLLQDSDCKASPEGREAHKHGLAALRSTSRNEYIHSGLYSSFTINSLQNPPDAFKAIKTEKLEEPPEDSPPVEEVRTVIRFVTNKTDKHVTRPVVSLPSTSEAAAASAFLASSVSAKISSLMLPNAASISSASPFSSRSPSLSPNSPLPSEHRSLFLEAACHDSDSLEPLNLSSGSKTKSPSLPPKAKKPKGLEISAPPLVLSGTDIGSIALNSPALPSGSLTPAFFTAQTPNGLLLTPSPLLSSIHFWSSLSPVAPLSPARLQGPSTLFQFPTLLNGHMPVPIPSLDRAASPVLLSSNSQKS
Summary of the method: as §1

Sequence of SPIB (Q01892 whole entry): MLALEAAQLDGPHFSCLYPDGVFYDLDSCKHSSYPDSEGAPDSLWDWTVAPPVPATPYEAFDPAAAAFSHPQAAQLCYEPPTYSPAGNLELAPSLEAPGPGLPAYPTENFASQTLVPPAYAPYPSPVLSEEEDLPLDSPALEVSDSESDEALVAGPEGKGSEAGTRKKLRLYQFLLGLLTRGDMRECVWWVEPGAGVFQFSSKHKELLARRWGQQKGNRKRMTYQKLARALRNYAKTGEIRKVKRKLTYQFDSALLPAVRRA
Sequence of ELF1 (P32519 whole entry): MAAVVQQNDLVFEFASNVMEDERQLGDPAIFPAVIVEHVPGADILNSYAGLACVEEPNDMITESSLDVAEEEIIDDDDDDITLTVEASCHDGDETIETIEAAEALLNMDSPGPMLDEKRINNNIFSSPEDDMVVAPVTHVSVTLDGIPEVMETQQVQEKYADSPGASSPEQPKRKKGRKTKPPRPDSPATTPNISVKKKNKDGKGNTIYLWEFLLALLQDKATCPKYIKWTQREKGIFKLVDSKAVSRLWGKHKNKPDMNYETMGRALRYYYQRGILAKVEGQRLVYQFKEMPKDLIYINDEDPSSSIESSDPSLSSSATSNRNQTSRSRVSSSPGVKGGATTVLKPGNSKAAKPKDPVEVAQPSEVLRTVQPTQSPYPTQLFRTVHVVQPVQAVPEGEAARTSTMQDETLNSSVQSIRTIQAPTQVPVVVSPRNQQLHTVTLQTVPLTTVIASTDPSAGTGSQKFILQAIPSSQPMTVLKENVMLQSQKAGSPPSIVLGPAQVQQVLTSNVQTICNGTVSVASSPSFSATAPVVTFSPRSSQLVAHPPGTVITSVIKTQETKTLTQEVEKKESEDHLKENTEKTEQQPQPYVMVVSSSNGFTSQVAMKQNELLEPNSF

Sequence: TGGTAA
- binding signal [1]: 1.28 fold enrichment (6-mer frequency, TF over GST control)
- binding signal [2]: 1.33 fold enrichment (6-mer frequency, TF over GST control)
- binding signal [3]: 1.32 fold enrichment (6-mer frequency, TF over GST control)
- binding signal [4]: 1.28 fold enrichment (6-mer frequency, TF over GST control)
- binding signal [5]: 1.28 fold enrichment (6-mer frequency, TF over GST control)
- binding signal [6]: 1.37 fold enrichment (6-mer frequency, TF over GST control)
- binding signal [7]: 1.28 fold enrichment (6-mer frequency, TF over GST control)
- binding signal [8]: 1.4 fold enrichment (6-mer frequency, TF over GST control)
- binding signal [9]: 1.32 fold enrichment (6-mer frequency, TF over GST control)

— paper PMC7862700, “An all-to-all approach to the identification of sequence-specific readers for epigenetic DNA modifications on cytosine”
